Test results reported in PubChem BioAssay (NCATS).
Inconclusive results are not listed. Activity calls are given as the source filed them. Unless noted, calls come from the whole dose curve; as a rule, active = well fitted curve in the direction sought with a large enough effect; inconclusive = small, poorly fitted or top-dose-only effect, or another doubt; inactive = no such curve, though single readings can be large; an effect the other way counts as inactive or inconclusive.

Experiments:
[1] = qHTS of Nrf2 Activators: LOPAC Validation (AID 624149)
How it was run: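 Following overnight seeding in 5% FBS OPTI-MEM, AREc32_Fluc cells receive compounds for a 24 hr incubation at 37 deg C with 5% CO2. Steady-Glo is added, and after 30 min at RT luminescence is recorded.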

[2] = HTS Assay for Allosteric Antagonists of the Human D2 Dopamine Receptor: Hit Validation in HTRF (AID 624455);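 note: stable D1 dopamine receptor cell line scored for blocking the D1 response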
How it was run: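 Validation of hits used D1 receptor stably expressed in cells with HTRF detection of response inhibition; origin screen measured calcium flux following EC80 dopamine in a force-coupled, inducible Hek293 Trex D2 cell line.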

[3] = molecular target: Arylsulfatase A (Homo sapiens) (UniProt P15289); test: qHTS screen for enhancers of Arylsulfatase A (ASA1): LOPAC Validation Assay (AID 720538)
Chain of Arylsulfatase A (Homo sapiens) (P15289 whole entry, looked up): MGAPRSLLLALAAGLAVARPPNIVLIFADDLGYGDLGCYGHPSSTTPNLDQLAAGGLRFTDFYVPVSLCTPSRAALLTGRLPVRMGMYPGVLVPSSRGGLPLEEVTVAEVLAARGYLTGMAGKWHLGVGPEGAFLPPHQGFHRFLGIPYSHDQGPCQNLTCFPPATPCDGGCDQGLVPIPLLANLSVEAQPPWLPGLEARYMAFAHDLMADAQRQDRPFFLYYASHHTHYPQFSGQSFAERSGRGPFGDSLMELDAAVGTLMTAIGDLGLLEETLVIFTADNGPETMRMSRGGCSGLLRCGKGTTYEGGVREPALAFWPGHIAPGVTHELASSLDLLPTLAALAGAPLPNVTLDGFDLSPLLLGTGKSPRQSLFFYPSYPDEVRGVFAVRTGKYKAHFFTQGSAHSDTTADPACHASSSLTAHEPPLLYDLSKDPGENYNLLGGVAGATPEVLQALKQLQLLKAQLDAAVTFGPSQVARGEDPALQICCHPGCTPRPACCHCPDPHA
How it was run: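 First, ASA-I179S fibroblasts from an MLD patient adhered for 6 hrs. Next, compounds were added for 48h. Then pNCS substrate (0.5mM final) with lysis buffer reacted 14h at room temperature before NaOH stop and fluorescence measurement.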

[4] = qHTS for compounds that reverse cellular toxicity of Amyloid beta (A-beta) peptide in yeast: LOPAC Validation Assay (AID 720559)
How it was run: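 Activity is expressed relative to DMSO and an equimolar ferric chloride/clioquinol mix. Compounds were pinned into medium with A-beta-expressing yeast, grown 48 hr at 30 C, then read by absorbance at 600 nm.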

[5] = qHTS for Activators of Parkin Expression: LOPAC Validation Assay (NLuc Reporter) (AID 720572)
How it was run: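 Cells harboring the Parkin-promoter coincidence reporter were treated for 24 h at seven concentrations. NLuc output was measured sequentially after the FLuc channel and scaled between DMSO and positive control values.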

[6] = qHTS for Activators of Parkin Expression: LOPAC Validation Assay (FLuc Reporter) (AID 720573)
How it was run: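 A neuronal cell line harbouring FLuc and NLuc reporters behind the Parkin promoter was exposed to compounds for 24 h. Firefly luciferase signal, measured after 10 min with detection reagent, was scaled to DMSO and positive-control wells.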

[7] = molecular target: T1, Hexokinase-4 (Homo sapiens) + Glucokinase regulatory protein (Homo sapiens) (UniProt P35557+Q14397); test: qHTS assay for inhibitors of recombinant human GCK-GKRP interaction: Diaphorase-coupled assay (AID 743205)
T1 sequence (P35557 whole entry, looked up): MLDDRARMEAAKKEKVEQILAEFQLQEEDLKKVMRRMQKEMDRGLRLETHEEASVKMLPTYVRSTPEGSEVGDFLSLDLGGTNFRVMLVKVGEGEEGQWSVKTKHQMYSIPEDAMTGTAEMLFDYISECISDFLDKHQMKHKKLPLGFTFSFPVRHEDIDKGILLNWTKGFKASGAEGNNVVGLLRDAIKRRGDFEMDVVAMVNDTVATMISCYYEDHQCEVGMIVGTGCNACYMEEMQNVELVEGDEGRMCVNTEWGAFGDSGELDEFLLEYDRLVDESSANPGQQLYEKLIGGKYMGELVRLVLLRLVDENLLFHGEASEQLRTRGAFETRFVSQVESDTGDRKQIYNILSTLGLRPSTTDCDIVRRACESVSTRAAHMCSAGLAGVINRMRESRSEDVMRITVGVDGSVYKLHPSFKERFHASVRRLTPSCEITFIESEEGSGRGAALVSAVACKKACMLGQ
T1 sequence (Q14397 whole entry, looked up): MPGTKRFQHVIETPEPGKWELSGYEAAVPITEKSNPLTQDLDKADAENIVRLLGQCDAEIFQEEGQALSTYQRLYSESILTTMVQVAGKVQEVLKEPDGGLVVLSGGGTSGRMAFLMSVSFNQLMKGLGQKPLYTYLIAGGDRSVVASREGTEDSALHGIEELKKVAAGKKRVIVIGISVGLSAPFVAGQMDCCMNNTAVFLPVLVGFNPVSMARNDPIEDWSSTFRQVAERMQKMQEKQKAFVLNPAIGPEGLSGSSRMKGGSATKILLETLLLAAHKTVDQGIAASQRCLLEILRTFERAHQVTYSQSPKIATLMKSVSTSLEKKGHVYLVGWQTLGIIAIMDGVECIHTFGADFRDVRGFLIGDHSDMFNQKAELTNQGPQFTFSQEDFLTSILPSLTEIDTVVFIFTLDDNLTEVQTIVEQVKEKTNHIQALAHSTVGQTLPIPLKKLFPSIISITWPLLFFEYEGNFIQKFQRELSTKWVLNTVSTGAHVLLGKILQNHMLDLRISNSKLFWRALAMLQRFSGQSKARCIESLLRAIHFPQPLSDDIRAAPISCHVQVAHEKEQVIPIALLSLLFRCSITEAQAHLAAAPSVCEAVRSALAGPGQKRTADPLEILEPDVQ
How it was run: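 Inhibitors of the GCK–GKRP complex relieve GKRP suppression of GCK, detected through a G6PDH–diaphorase cascade reducing resazurin. Human GST-GCK and FLAG-GKRP are used at 10 nM with 5 mM glucose and 0.4 mM ATP.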

[8] = molecular target: T1, Hexokinase-4 (Homo sapiens) + Glucokinase regulatory protein (Homo sapiens); test: qHTS assay for inhibitors of recombinant human GCK-GKRP interaction: ADP-Glo assay (AID 743206)
How it was run: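 Pin-transferred compounds meet a 15 nM GST-GCK/15 nM FLAG-GKRP/2 uM S6P mix (dispense concentrations). ATP is then added to 0.4 mM final with 5 mM glucose, and the reaction runs 60 min at room temperature. ADP is quantified luminescently.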

[9] = molecular target: T1, Hexokinase-4 (Homo sapiens) + Glucokinase regulatory protein (Homo sapiens); test: qHTS assay for inhibitors of recombinant human GCK-GKRP interaction: HTRF assay (AID 743207)
How it was run: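 Steps: dispense GCK–GKRP complex (5 nM each, GST- and FLAG-tagged) with 2 uM S6P; pin in compounds; add XL665/Eu-cryptate-labelled antibodies; incubate 60 min at room temperature; read time-resolved FRET at 665 and 615 nm.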

[10] = Natriuretic polypeptide receptor (hNpr1) antagonism - Pilot counterscreen GloSensor control cell line (AID 1347045; calls by dose curve)
How it was run: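 The SNP-driven cGMP luminescence signal (50 uM, 20 min, room temperature) was measured in GloSensor HEK293 control cells. Compounds were tested as a LOPAC titration series and preincubated for 30-50 min.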

[11] = molecular target: Atrial natriuretic peptide receptor 1 (Homo sapiens) (UniProt P16066); test: Natriuretic polypeptide receptor (hNpr1) antagonism - Pilot screen (AID 1347049; calls by dose curve;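 note: HEK293 cells with hNpr1 and GloSensor cGMP luciferase stimulated by 0.1 nM hNppA; agonist-evoked cGMP luminescence read 20 min after hNppA addition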)
Chain of Atrial natriuretic peptide receptor 1 (Homo sapiens) (P16066 whole entry, looked up): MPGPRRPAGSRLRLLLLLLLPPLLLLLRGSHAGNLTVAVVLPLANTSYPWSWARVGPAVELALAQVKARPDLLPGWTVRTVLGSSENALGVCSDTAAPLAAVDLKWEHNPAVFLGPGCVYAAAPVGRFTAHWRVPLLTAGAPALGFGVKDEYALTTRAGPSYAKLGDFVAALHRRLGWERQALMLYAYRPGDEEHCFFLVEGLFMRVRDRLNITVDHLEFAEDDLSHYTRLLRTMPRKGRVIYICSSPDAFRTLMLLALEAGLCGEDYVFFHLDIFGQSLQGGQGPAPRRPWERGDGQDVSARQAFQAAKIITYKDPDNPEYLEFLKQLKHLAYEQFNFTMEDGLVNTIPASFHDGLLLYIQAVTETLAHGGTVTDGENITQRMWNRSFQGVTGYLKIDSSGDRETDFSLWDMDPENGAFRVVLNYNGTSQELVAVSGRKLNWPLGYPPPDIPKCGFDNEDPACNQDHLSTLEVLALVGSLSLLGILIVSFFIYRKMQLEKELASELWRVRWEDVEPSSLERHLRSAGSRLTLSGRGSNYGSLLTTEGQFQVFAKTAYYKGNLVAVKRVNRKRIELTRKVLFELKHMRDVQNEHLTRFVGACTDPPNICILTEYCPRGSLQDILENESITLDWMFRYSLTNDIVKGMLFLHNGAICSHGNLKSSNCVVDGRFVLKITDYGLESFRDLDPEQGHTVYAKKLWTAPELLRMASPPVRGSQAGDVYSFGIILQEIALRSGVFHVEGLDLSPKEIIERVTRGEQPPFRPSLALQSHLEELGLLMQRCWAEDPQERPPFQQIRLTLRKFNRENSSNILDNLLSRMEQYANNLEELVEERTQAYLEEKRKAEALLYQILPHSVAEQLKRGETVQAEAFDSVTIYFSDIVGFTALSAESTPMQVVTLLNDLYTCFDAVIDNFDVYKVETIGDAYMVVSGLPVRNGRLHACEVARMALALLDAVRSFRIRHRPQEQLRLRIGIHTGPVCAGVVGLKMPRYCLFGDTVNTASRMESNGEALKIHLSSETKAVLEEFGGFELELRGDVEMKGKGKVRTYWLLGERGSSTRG
How it was run: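 Cells expressing receptor plus cGMP biosensor are seeded and incubated overnight at 37C, then loaded with GloSensor reagent (2% final) at room temperature for 2 h. Library compounds go on for 30 min. A pre-read precedes agonist (hNppA, 0.1 nM final) and a 20-min readout.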

[12] = molecular target: T2, Tyrosine-protein phosphatase non-receptor type substrate 1 (Homo sapiens) + Leukocyte surface antigen CD47 (Homo sapiens) (UniProt P78324+Q08722); test: CD47-SIRPalpha protein protein interaction - LANCE assay qHTS validation (AID 1347057; active = well fitted curve in the direction sought with a large enough effect in the signal ratio, with a control signal flat, not every such curve was filed as active; the % refers to the signal ratio)
T2 sequence (P78324 whole entry, looked up, the tested form may be a part): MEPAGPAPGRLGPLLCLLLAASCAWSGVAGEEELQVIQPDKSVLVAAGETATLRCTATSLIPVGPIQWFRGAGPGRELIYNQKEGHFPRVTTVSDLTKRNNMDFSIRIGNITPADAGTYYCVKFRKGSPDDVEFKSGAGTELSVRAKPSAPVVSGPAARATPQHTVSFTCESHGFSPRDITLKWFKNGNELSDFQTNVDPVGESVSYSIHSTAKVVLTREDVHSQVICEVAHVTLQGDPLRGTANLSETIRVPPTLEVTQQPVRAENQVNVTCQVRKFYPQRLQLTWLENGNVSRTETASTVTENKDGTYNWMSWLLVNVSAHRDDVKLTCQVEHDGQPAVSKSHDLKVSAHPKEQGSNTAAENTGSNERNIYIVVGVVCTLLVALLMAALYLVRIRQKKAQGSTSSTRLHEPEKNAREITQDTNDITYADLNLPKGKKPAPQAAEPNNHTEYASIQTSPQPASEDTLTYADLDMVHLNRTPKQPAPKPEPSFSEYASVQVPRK
T2 sequence (Q08722 whole entry, looked up, the tested form may be a part): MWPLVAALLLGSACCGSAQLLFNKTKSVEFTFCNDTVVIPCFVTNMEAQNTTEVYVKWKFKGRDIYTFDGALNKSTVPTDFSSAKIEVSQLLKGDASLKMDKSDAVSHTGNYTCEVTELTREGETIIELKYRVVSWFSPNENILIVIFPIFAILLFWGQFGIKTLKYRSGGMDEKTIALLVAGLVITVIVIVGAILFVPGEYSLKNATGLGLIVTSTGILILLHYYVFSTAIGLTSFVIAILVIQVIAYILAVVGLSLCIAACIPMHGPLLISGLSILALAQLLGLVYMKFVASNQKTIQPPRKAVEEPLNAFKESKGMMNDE
How it was run: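 Inhibition of soluble CD47/SIRPalpha ectodomain association by titrated compounds, measured as 665/615 nm time-resolved FRET ratio after sequential 30 min room-temperature incubations.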

[13] = molecular target: T2, Tyrosine-protein phosphatase non-receptor type substrate 1 (Homo sapiens) + Leukocyte surface antigen CD47 (Homo sapiens); test: CD47-SIRPalpha protein protein interaction - HTRF assay qHTS validation (AID 1347058; active = well fitted curve in the direction sought with a large enough effect in the signal ratio, not every such curve was filed as active; the % refers to the signal ratio)
How it was run: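 Soluble extracellular domains (6His-CD47, Avi-tag-biotinylated SIRPalpha) in PBS pH 7.4 with 0.05% IGEPAL CA-630. Compounds were preincubated 30 min at RT with CD47 and anti-His-Eu, then SIRPalpha and SAV-XL665 were added. TR-FRET 665/615 ratio.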

[14] = molecular target: T2, Tyrosine-protein phosphatase non-receptor type substrate 1 (Homo sapiens) + Leukocyte surface antigen CD47 (Homo sapiens); test: CD47-SIRPalpha protein protein interaction - Alpha assay qHTS validation (AID 1347059);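 note: bead proximity luminescence from CD47 binding SIRPalpha after compound preincubation with SIRPalpha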
How it was run: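 In PBS (pH 7.4) with 0.05% IGEPAL CA-630, compound is preincubated with biotin-Avi-SIRPalpha ectodomain before His-CD47 ectodomain and affinity beads are added. Light-protected room-temperature incubations; AlphaScreen readout.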

[15] = molecular target: Parathyroid hormone/parathyroid hormone-related peptide receptor (Homo sapiens) (UniProt Q03431); test: qHTS for PTHR1 Agonists: Optimization Screen against the NCGC LOPAC library (AID 1347079);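 note: GloSensor cAMP luminescence in HEK-293 GP2 cells expressing human PTHR1 with IBMX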
Chain of Parathyroid hormone/parathyroid hormone-related peptide receptor (Homo sapiens) (Q03431 whole entry, looked up): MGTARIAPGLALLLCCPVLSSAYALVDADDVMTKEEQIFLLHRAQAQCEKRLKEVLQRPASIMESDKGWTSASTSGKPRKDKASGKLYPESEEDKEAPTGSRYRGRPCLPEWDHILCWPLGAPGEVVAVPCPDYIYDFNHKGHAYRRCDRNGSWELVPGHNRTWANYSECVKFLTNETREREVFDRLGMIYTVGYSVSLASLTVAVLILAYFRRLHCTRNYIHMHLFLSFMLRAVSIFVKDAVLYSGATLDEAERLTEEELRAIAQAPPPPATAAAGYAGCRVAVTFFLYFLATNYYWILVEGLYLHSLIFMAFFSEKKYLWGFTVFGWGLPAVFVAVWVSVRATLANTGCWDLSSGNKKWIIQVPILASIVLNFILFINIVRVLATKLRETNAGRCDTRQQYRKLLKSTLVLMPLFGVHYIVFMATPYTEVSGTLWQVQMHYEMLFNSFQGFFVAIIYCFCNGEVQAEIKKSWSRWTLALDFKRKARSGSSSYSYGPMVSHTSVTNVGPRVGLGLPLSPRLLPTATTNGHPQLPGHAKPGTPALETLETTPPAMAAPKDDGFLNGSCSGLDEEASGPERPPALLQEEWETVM
How it was run: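 Signal increase flags agonism. GP2 cells, derived from HEK-293, express human PTHR1 and a GloSensor cAMP construct.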

[16] = molecular target: N-terminal Xaa-Pro-Lys N-methyltransferase 1 (Homo sapiens) (UniProt Q9BV86); test: qHTS Assay for Inhibitors of N-terminal methyltransferase 1 (NTMT1): LOPAC validation of the NTMT1 SAHH-coupled ThioGlo3 Assay (AID 1347143);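 note: SAH from peptide methylation measured as thiol fluorescence via SAHH coupling and ThioGlo3; potency is the fitted concentration of half-maximal effect; nearly all actives have a fitted effect of over 70% in size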
How it was run: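 In this qHTS pilot against the LOPAC set, 125nM NTMT1 met compounds tested at multiple concentrations, and fluorescence was normalized to background.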

[17] = qHTS to identify inhibitors of the type 1 interferon - major histocompatibility complex class I in skeletal muscle: primary screen against the NCATS LOPAC collection (AID 1347405);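 note: human myoblasts with HiBiT tag on endogenous HLA-B stimulated by IFN-beta; lytic HiBiT luminescence reporting HLA-B protein level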
How it was run: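 IFN-beta-stimulated (4 ng/ml) HLA-B HiBiT knock-in myoblasts, compound-treated 24 hrs up to 46 uM final; signal via LgBiT complementation and furimazine luminescence.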

[18] = qHTS for inhibitors of adenylyl cyclases using a fission yeast platform: a pilot screen against the NCATS LOPAC library (AID 1347410)
How it was run: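 Growth medium went into the plates first, then compounds were pinned (final up to 57 µM), then CHP2027 yeast were added. Plates were incubated overnight (18 h) at 30C in the dark, and GFP was measured by laser scanning cytometry.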

[19] = molecular target: Single-stranded DNA cytosine deaminase (Homo sapiens) (UniProt Q9GZX7); test: Validation qHTS assay for inhibitors of Activation Induced Cytidine Deaminase (AID): AID signal (AID 1347429)
How it was run: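 Compounds (up to 114 uM final) are tested against AID plus UDG using DJC20/DJC23 FRET substrate. Reactions incubate 4 hr at room temperature, receive NaOH for 30 min, and are read at Ex 540/Em 590 nm.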

[20] = molecular target: Calcium and integrin-binding protein 1 (Homo sapiens) (UniProt Q99828); test: Validation qHTS for Identification of Calcium Integrin Binding protein 1 (CIB1) Competitor (AID 1508618)
How it was run: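 Displacement of FITC-alphaIIb peptide (100 nM) from CIB1-GST (1 uM) is monitored by polarization in quantitative HTS format; buffer carries 5 mM CaCl2 and 125 mM NaCl at pH 7.4, incubations are at room temperature.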

[21] = Primary qHTS for small molecule stabilizers of the endoplasmic reticulum resident proteome: Secreted ER Calcium Modulated Protein (SERCaMP) assay (AID 1508630)
How it was run: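 The SH-SY5Y reporter protocol was run at 3 concentrations up to 38.3 uM (primary) or 11 concentrations (follow-up): 16 h compound, 100 nM thapsigargin for 4 h, then extracellular luciferase luminescence.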

[22] = molecular target: Papain (Carica papaya) (UniProt P00784); test: Primary qHTS assay for inhibitors of the protease papain (AID 1645873);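 note: papain turnover of Z-FR-AMC read as the AMC fluorescence gain over 10 min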
Chain of Papain (Carica papaya) (P00784 whole entry, looked up): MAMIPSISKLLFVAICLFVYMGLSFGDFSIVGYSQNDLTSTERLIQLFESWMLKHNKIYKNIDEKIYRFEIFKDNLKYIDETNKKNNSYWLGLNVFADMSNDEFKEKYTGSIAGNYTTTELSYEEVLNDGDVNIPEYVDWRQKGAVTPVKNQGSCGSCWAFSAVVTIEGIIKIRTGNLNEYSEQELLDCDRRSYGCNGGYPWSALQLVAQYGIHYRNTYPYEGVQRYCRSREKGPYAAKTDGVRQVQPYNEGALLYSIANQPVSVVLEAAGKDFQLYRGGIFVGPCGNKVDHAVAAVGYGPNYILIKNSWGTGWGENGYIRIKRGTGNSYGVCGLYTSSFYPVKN

[23] = molecular target: Catechol O-methyltransferase (Homo sapiens) (UniProt P21964); test: Confirmatory Screen for Target Class Profiling of Small Molecule Inhibitors of Methyltransferases (AID 1745852; calls by dose curve); details: MTase-Glo luminescence, SAH detection, recombinant enzyme; measured here: COMT max response; stronger effect = lower value
[24] = molecular target: Guanidinoacetate N-methyltransferase (Homo sapiens) (UniProt Q14353); test: as above; details: activity change, negative = inhibition: at 57.3 µM (top of the series) unless noted
[25] = molecular target: Nicotinamide N-methyltransferase (Homo sapiens) (UniProt P40261); test: as above; details: MTase-Glo luminescence, SAH detection, recombinant enzyme; measured here: NNMT max response; stronger effect = lower value
[26] = molecular target: Phenylethanolamine N-methyltransferase (Homo sapiens) (UniProt P11086); test: as above; details: MTase-Glo luminescence, SAH detection, recombinant enzyme; measured here: PNMT max response; stronger effect = lower value
Chain of Phenylethanolamine N-methyltransferase (Homo sapiens) (P11086 whole entry, looked up): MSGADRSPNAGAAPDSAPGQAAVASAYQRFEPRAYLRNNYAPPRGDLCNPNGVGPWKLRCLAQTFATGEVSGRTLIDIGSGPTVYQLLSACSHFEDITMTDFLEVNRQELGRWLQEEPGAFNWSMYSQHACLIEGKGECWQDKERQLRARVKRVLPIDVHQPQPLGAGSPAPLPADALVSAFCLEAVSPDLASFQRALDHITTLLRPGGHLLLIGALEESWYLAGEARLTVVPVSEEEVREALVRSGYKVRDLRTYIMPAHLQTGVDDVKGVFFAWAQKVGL

[27] = molecular target: Metallo-beta-lactamase type 2 (Klebsiella pneumoniae) (UniProt C7C422); test: qHTS to identify inhibitors of the New Delhi Metallo-beta-lactamase (NDM): assay validation screen against the NCATS LOPAC Collection (AID 1794843);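 note: nitrocefin turnover by NDM-1 measured as 485 nm absorbance at plateau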
Chain of Metallo-beta-lactamase type 2 (Klebsiella pneumoniae) (C7C422 whole entry, looked up): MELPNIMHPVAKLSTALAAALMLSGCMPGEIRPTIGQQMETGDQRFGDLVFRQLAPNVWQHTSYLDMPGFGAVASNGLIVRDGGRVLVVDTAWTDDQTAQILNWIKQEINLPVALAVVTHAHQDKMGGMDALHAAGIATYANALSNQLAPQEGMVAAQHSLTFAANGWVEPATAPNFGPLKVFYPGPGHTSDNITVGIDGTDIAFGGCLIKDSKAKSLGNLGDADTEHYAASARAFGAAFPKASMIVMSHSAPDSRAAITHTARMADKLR
How it was run: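 Enzyme 2 nM final, 50 mM HEPES pH 7.0, 1 uM ZnSO4, 0.01% Tween20; cpds in DMSO, preincub w/ enzyme; + nitrocefin (50 uM stock); A485 at plateau; no-enzyme column as blank.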

[28] = molecular target: Glutathione peroxidase 1 (Homo sapiens) (UniProt P07203); test: Primary qHTS Assay for Inhibitors of Recombinant Selenoprotein Glutathione Peroxidase 1 (GPX1) (AID 1845191); note: nearly all actives have a fitted effect of over 65% in size
How it was run: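 GPX1 10 nM, GR 100 nM, GSH 1 mM, NADPH 0.5 mM, CHP 0.5 mM (final). 30-min cpd preincubation, RT. Ex340/Em450 read t=0, t=15 min.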

CN1C2CCCC1CC(NC(=O)c1nn(C)c3ccccc13)C2 (stereo not drawn)
4.07%: activity [26]
inactive: outcome [1] | outcome [2] | Potency [3] | outcome [4] | outcome [5] | Potency [6] | outcome [7] | outcome [8] | outcome [9] | Potency [10] | Potency [11] | outcome [12] | outcome [13] | Potency [14] | outcome [15] | Potency [17] | outcome [18] | Potency [19] | outcome [20] | Potency [21] | Potency [22] | Potency [27] | Potency [28]
0.961%: activity [25]
1.32%: activity [23]
active: Potency [16] 56.2 µM
5.2%: activity change, negative = inhibition [24]
